In PubChem BioAssay AID1851 (National Center for Advancing Translational Sciences (NCATS), 2009):
About 5,800 (36%) of roughly 16,000 compounds were called active. Inconclusive results (about 23%) are left out. Calls come from the whole dose curve; as a rule, active = well fitted curve in the direction sought with a large enough effect; inconclusive = small, poorly fitted or top-dose-only effect, or effect the other way; inactive = no such curve, though single readings can be large or run the other way. The list shows a part of the results.

Target: Cytochrome P450 2C19 (Homo sapiens) (UniProt P33261)
Assay: Cytochrome panel assay with activity outcomes
Details: recombinant CYP, pro-luciferin dealkylation, luminescence, p450-cyp2c19; series mostly up to 57.1 µM
% is set by controls: 0 for no effect and ±100 for the full control effect.

Cytochrome P450 2C19 (Homo sapiens), sequence (P33261 whole entry, looked up): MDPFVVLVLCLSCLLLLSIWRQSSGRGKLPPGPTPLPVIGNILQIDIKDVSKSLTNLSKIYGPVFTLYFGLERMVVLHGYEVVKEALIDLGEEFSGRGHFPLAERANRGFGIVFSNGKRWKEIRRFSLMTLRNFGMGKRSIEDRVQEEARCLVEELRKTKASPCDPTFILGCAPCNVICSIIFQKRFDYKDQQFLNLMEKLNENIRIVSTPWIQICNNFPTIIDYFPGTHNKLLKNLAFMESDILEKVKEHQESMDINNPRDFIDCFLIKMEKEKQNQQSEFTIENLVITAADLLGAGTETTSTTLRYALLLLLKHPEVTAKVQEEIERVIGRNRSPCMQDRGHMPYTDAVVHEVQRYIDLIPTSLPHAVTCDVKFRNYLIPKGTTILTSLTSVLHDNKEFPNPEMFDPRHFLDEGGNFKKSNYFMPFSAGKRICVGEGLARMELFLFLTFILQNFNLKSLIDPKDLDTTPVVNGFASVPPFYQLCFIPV

SMILES | AC50 | activity, negative = inhibition
c1ccc(-c2ccccn2)nc1 | inactive | 
COc1cccc(C(=O)N(Cc2ccccc2)Cc2cc3cc4c(cc3[nH]c2=O)OCCO4)c1 | 15.8 µM (active) | 
CCOc1cc(/C=N/O)cc(Cl)c1OC | 20 µM (active) | 
NC(=O)c1cc[n+](CC2=C(C(=O)O)N3C(=O)[C@@H](NC(=O)[C@H](c4ccccc4)S(=O)(=O)[O-])[C@@H]3SC2)cc1 | inactive | 
COc1ccccc1-c1nc(N2CCOCC2)c2ccccc2n1 | inactive | 
COc1ccc(Cc2nnc(NC(=O)c3ccc(Cl)c([N+](=O)[O-])c3)s2)cc1 | inactive | 
COC(=O)N1CCC2(CC1)CN(C(=O)Nc1ccc(OC)cc1)C2 | inactive | 
N#CC(=C1CCCC1)c1nc(-c2ccccc2)cs1 | 1.41 µM (active) | 
C=CCn1c(SCC)nc2sc3c(c2c1=O)CCc1ccccc1-3 | 8.91 µM (active) | 
CCCNc1c(F)c(F)c2c(C)c3ccccc3nc2c1F | 10 µM (active) | 
Nc1c2c(=O)oc(-c3ccccc3)cc2nn1-c1ccccc1 | 14.1 µM (active) | 
CCC(C)NS(=O)(=O)c1ccc(NC(=O)CCC2CCCCC2)cc1 (stereo not given) | inactive | 
COCCNc1nc(-c2ccc(N(C)C)cc2)nc2ccccc12 | 15.8 µM (active) | 
CN(C)Cc1ccccc1-c1cc(NCc2cccs2)ncn1 | inactive | 
CCCC(O)(CCC)C(=O)NN1CCCCC1 | inactive | 
CCC(=O)c1ccc2c(c1)N(CCCN(C)C)c1ccccc1S2 | inactive | 
CC1CCCN(CCCNC(=O)C2CC(=O)N(c3ccc(F)c(Cl)c3)C2)C1 (stereo not given) | 31.6 µM (active) | 
NC(=NCc1ccc(Cl)c(Cl)c1)NC(=O)c1nc(Cl)c(N)nc1N | inactive | 
Cc1cc([N+](=O)[O-])nn1CC(=O)NNC(=S)Nc1ccc(F)cc1 | inactive | 
OCCCSCCO |  | 18.7% [at 11.4 µM] (inactive)
CCOC(=O)c1c(NC(=O)Cn2cc([N+](=O)[O-])cn2)sc2c1CCC2 | 2 µM (active) | 
CCNC(=O)C1CC(=O)OC12CCCCC2 (stereo not given) | inactive | 
CCN1CCc2nc(NC(=O)CC(c3ccccc3)c3ccccc3)sc2C1 | 8.91 µM (active) | 
COc1ccc2[nH]cc(CCNc3nc(-c4ccc(N(C)C)cc4)nc4ccccc34)c2c1 | 7.94 µM (active) | 

SMILES | AC50 | activity, negative = inhibition
CCNc1ncc2nc(-c3cccs3)c(=O)n(Cc3cccc(OC)c3)c2n1 | inactive | 
CCOC(=O)C1=C(c2ccccc2)N=c2s/c(=C\c3cccc(O)c3)c(=O)n2C1c1cccs1 (stereo not given) | 10 µM (active) | 
Cc1cccc(NC(=O)CSc2nc3ccccc3c3nc(CCc4c(C)n[nH]c4C)nn23)c1 | 7.94 µM (active) | 
CC(C)(C)[C@@]1(O)CCN2C[C@@H]3c4ccccc4CCc4cccc(c43)[C@@H]2C1 | inactive | 
CCCS(=O)(=O)N1CCCC(C(=O)NCCN(C)Cc2ccccc2)C1 (stereo not given) | inactive | 
O=C(Nc1cnn(Cc2ccc(Cl)cc2Cl)c1)c1cc(-c2cccs2)on1 | 4.47 µM (active) | 
c1ccc(-c2c3ccccc3nc3[nH]c4ccccc4c23)cc1 | 10 µM (active) | 
O=C(Nc1nnc(C2CC2)s1)c1ccncc1 | 17.8 µM (active) | 
O=C(Nc1ccc2c(c1)nc1n2CCN(C2CCCCC2)C1)NC1CCCCC1 | 14.1 µM (active) | 
Cn1cccc1C(=O)N1CCC2(CC1)CN(C(c1ccccc1)c1ccccc1)C2 | inactive | 
Cc1ccc(/C=C/C(=O)N2CC(C)CC(C)C2)o1 (stereo not given) | 11.2 µM (active) | 
CC1(C)Cc2c(ccc3ccccc23)C(=O)N1 | 10 µM (active) | 
O=C(CSc1ccc(C(F)(F)F)cc1[N+](=O)[O-])Nc1ccccc1 | 0.891 µM (active) | 
CC(=O)NCCNc1ncncc1-c1ccccc1CN(C)C | inactive | 
COc1ccc(C(=O)N2CCC3(CC2)CCN(c2ccncc2)CC3)cc1 | inactive | 
O=C(Nc1ccc(Cl)cc1)NC1CCCCC1 | 8.91 µM (active) | 
CN(C)Cc1ccccc1-c1cc(NCc2ccccc2)ncn1 | inactive | 
CC(C)NC[C@@H](O)COc1ccccc1-n1cccc1 | inactive | 
CCC(=O)N1CCN(C(=O)c2ccccc2)CC1 | inactive | 
c1ccc2cc(Sc3ncnc4c3oc3ccccc34)ccc2c1 | 2 µM (active) | 
O=C(CNC(=O)c1cccs1)NCC(=O)OCc1ccc(Cl)cc1 | 6.31 µM (active) | 
CN1CCC(n2[nH]c(-c3ccccc3)c(Cc3ccccc3)c2=O)CC1 |  | -29.5% [at 11.4 µM] (inactive)
COc1cc2nc(N3CCN(C(=O)OCc4ccccc4)[C@H](C(=O)NC(C)(C)C)C3)nc(N)c2cc1OC | inactive | 
Cc1ccc(C2C3=C(CCCC3=O)Nc3nc(SCC(=O)NCc4ccco4)[nH]c(=O)c32)cc1 (stereo not given) | inactive | 

SMILES | AC50 | activity, negative = inhibition
C=CCNC(=S)Nc1ccc2nc(C)c(C)nc2c1 | inactive | 
O=CN[C@@H](Cc1cnc[nH]1)C(=O)O |  | 6.59% [at 11.4 µM] (inactive)
CC1(C)CC(=O)c2cnc(N)nc2C1 | inactive | 
CCc1cc2c(c(CC)n1)CCC(=O)N2Cc1ccc(-c2ccccc2-c2nn[nH]n2)cc1 | 5.01 µM (active) | 
Cc1cc2cc3c(C)cc(=O)oc3c(C)c2o1 | inactive | 
CN1CCN(C2=Nc3ccccc3Oc3ccc(Cl)cc32)CC1 | inactive | 
COc1cccc(-c2cncnc2NCCc2cnc[nH]2)c1 | 0.01 µM (active) | 
O=C(c1cc(C(F)(F)F)cc(C(F)(F)F)c1)N1CCC2(CC1)CN(c1ccncc1)C2 | inactive | 
Cc1cc(Cl)ccc1OCC(=O)NCc1ccncc1 | 1.26 µM (active) | 
O=C(CCCN1C(=O)C2C3C=CC(C3)C2C1=O)N1CCN(c2ccccc2)CC1 (stereo not given) | inactive | 
O=c1/c(=C\c2ccc(O)cc2)sc2n1C(c1ccccc1)C(c1ccccc1)=NN=2 (stereo not given) | 1.58 µM (active) | 
CN1CCN(c2ncnc3ccc(-c4ccccc4C#N)cc23)CC1 | inactive | 
CCCCS(=O)(=O)NC1=NCN(Cc2ccco2)CN1 | inactive | 
COc1cc(CC(=O)O)c(C(C)=O)cc1OC | inactive | 
CN1CCN(c2ncc3nc(-c4ccc(Cl)cc4)c(=O)n(Cc4ccc(F)cc4)c3n2)CC1 | inactive | 
O=C(O)c1cc2ccccc2c(S(=O)(=O)O)c1O |  | 23.2% [at 11.4 µM] (inactive)
Cc1ccc(OCC(=O)Nc2ccccc2N2CCOCC2)c(C)c1 | 3.98 µM (active) | 
CCCc1nnc(NC(=O)CCC(=O)N2CCN(c3ccccn3)CC2)s1 | inactive | 
O=C1c2ccccc2C(=O)N1Cc1cc(-c2ccccc2Cl)no1 | 10 µM (active) | 
Cc1c(C(=O)NC2CCCc3ccccc32)oc2ccc(S(=O)(=O)N3CCOCC3)cc12 (stereo not given) | 11.2 µM (active) | 
O=C(O)/C(=C\c1ccc(O)cc1)c1cccc2ccccc12 |  | -11.8% [at 11.4 µM] (inactive)
COC(=O)[C@@]1(Cc2ccccc2)[C@@H]2C(=CC(=O)[C@H]2CC(=O)C(=O)N(C)C)CN1C(=O)c1ccccc1 | inactive | 
